Screening results deposited in PubChem by National Center for Advancing Translational Sciences (NCATS).
Lassa entry inh = Lassa virus entry inhibition. Potency, µM (top dose mostly 37.9 µM), most hits filed as inhibitors. AID 540256. 1.2% of 300,000 active. Lassa virus pseudotype entry inhibition, cell reporter; calls by dose curve; tested in HEK293 cells; further: nearly all actives have a fitted effect of over 50% in size
MARV entry inh = inhibitors of Marburg virus binding or cell entry; Marburg virus pseudotyped entry inhibition, cell reporter; Potency, µM (series often up to 37.8 µM), most hits filed as inhibitors; 1.8% of 300,000 active; AID 540276; calls by dose curve; tested in HEK293 cells
VACV Venus inh = inhibitors of vaccinia virus (Venus reporter); Vaccinia virus Venus reporter expression, fluorescence; Potency, µM (series often up to 36.5 µM), usual class: inhibitors; 0.46% of 330,000 active; calls by dose curve; tested in A549 cells; further: nearly all actives have a fitted effect of over 30% in size
VACV mCherry inh = vaccinia inhibition (mCherry reporter). AID 720579. 0.63% of 310,000 active. Vaccinia virus mCherry reporter infection, fluorescence. Potency, µM (highest dose often 36.5 µM), hits mostly inhibitors; calls by dose curve; tested in A549 cells; further: nearly all actives have a fitted effect of over 35% in size
Numbers stand for hits; 0 = inactive; ? = inconclusive; - = no result given. Rows were chosen to be rich in hits. Some 2.5% of all compounds tested hit in one or more screens of this group.

SMILES	Lassa entry inh	MARV entry inh	VACV Venus inh	VACV mCherry inh
Cc1cc(C(=O)COC(=O)c2ccncc2)c(C)n1Cc1ccco1	?	0	0	0
COc1cc(-c2nnc(NC(=O)CCS(=O)(=O)c3ccc(F)cc3)o2)cc(OC)c1OC	0	0	?	?
O=C(O)C[C@H](NC(=O)COc1ccc(Cl)cc1Cl)C(=O)O	-	0	-	-
CCN1CCN(C(=O)c2cnn(-c3ncc4c(n3)-c3ccccc3CCC4)c2COC)CC1	-	-	0	0
CCC1C(=O)NCCN1Cc1ccc2c(c1)CN(Cc1cccc(OC)c1)CCO2 (stereo not given)	-	-	0	0
CN(CCOc1ccc(Cl)cc1)C(=O)c1cccc(S(=O)(=O)N2CCN(c3ccc(F)cc3)CC2)c1	?	7.1µM	?	?
CC1CCC2(CC1)NC(=O)N(NC(=O)CCl)C2=O (stereo not given)	0	0	?	16µM
O=C(CSC1=NS(=O)(=O)c2ccccc21)Nc1ccccc1	-	-	10µM	13µM
O=C(c1ccc(F)cc1)N1CCC(c2ccccc2)C1 (stereo not given)	0	0	0	0
CCCCn1c2c(c(=N)c3ccccc31)CCC2	0	0	0	0
Cc1cc(C)n(-c2nc(NCCN(C)C)c3c4c(sc3n2)COC(C)(C)C4)n1	13µM	7.1µM	0	0
CCOC(=O)C1(Cc2cccc(F)c2)CCN(Cc2cn(CC)nc2C)CC1	0	?	0	0
O=C(O)c1ccc(N/N=C/c2cccc(F)c2)cc1	?	10.3µM	0	0
O=C1c2ccccc2S(=O)(=O)N1Cc1nc2ccccc2s1	1µM	?	0	0
CCn1c(-c2ccccc2F)nc2cc(NC(C)=O)cc(C(=O)NC(c3ccccn3)C(F)(F)F)c21 (stereo not given)	-	-	0	0
CC(C)(C)c1ccc(C(=O)CCCN2CCC(OC(c3ccccc3)c3ccccc3)CC2)cc1	5.17µM	?	-	-
COc1cccc(CNC(=O)c2c(OC)cc(=O)n3c2CCN(C(=O)c2csc(C)n2)CC3)c1	-	-	0	0
CCOC(=O)c1ccc(NC(=O)COc2ccccc2CNC2CCCC2)cc1	?	8.9µM	?	0
Fc1ccc(CNc2nc(-c3ccco3)cc(C(F)(F)F)n2)cc1	0	9.2µM	-	-
COc1ccccc1/C=C/C(=O)Nc1cccc(S(=O)(=O)NC2=NCCCCC2)c1	?	11µM	0	0
O=S(=O)(c1ccc2c(c1)CCCC2)N1CCN(c2nc(-c3cccs3)nc3ccccc23)CC1	-	-	0	0
COc1ccc(C(=O)N2CCCC(c3ccccc3)C2)cc1 (stereo not given)	4.47µM	?	0	?
O=C(Nc1cc(C(=O)Nc2ccc(S(=O)(=O)O)cc2S(=O)(=O)O)cc(C(=O)Nc2ccc(S(=O)(=O)O)cc2S(=O)(=O)O)c1)Nc1cc(C(=O)Nc2ccc(S(=O)(=O)O)cc2S(=O)(=O)O)cc(C(=O)Nc2ccc(S(=O)(=O)O)cc2S(=O)(=O)O)c1	-	13µM	0	0
COC(=O)c1ccc(CN2C(=O)[C@@]3(CC(C)=CC[C@@H](COc4ccccc4)O3)c3c(Br)cccc32)cc1	0	0	-	-
CS(=O)(=O)Nc1ccc(C2=NN(C(=O)c3ccco3)C(c3cccc(F)c3)C2)cc1 (stereo not given)	?	11µM	0	0
SMILES	Lassa entry inh	MARV entry inh	VACV Venus inh	VACV mCherry inh
COc1ccc(/C=C/C(=O)OCC(=O)Nc2ccc(S(N)(=O)=O)cc2)cc1OC	-	-	0	0
COc1cc(CNCCO)cc(Br)c1OCc1ccccc1Cl	0	?	?	?
Cc1ccc(Nc2cc(C)nc(N3CCOCC3)n2)cc1	0	5.6µM	0	0
Cc1cccc(C)c1NCc1nnc(SCC(=O)Nc2nc(-c3ccccc3)cs2)n1-c1ccccc1	0	0	0	0
Cc1c(C(=O)N2CCC(Cc3ccccc3)CC2)sc2ncnc(NCc3ccccn3)c12	-	-	0	0
O=C(CSc1cccc2cccnc12)N1CCCC1	?	?	11µM	11µM
CCN(CC)CCCNC(=O)c1cc(-c2ccccc2)c(N2CCCCC2)s1	16µM	?	0	0
CN1CCN(C2=Cc3cc(Cl)ccc3Sc3cc(F)ccc32)CC1	10µM	?	?	?
Nc1nc(SCc2ccc([N+](=O)[O-])cc2)c2ncn([C@@H]3O[C@@H](CO)[C@@H](O)[C@H]3O)c2n1	-	0	-	-
COc1ccc(OC)c(C(=O)c2ccc(C(=O)Nc3ccc4ccccc4c3)cc2)c1	10µM	?	0	0
CC(=O)OC[C@H]1O[C@H](CC=NOC[C@@H](O)COCc2ccco2)C=C[C@H]1OC(C)=O	-	0	-	-
Nn1cnnc1N/N=C\c1ccc(-c2ccccc2[N+](=O)[O-])o1	14µM	?	0	?
S=C(c1cn(CCOc2ccccc2)c2ccccc12)N1CCCC1	0	?	?	?
CSCCC(NS(=O)(=O)c1ccc(C)cc1)C(=O)N1CCN(C(C)=O)CC1 (stereo not given)	0	0	0	0
CCCNC(=O)c1ccc(C2SCC(=O)N2CCc2ccccc2)cc1 (stereo not given)	10µM	0	0	0
CCc1cc(C(=O)N2CCCC(C(=O)c3ccc(Oc4ccccc4)cc3)C2)n(C)n1 (stereo not given)	0	11µM	0	0
CCCc1sc(N/N=C/c2ccccn2)nc1-c1ccc(Br)cc1	5.2µM	?	0	?
Oc1ccc(/C=N/NC(=S)NC2CC3CCC2C3)cc1 (stereo not given)	11µM	?	0	0
CC(=O)Nc1ccc(N/C=C/C(=O)c2ccco2)cc1	0	0	?	-
O=C(O)c1cn(-c2ccccc2)nc1-c1cccnc1	0	0	-	-
CCN1CCN(/C=N/c2nc3c(s2)CCCC3)CC1	?	5.8µM	0	0
O=C(O)c1ccc(N/N=C/c2ccc(OC(=O)c3cccc(Cl)c3)cc2)cc1	-	-	0	?
COc1ccc(CNC(=S)N/N=C(\C)c2ccc(OC)cc2)cc1	?	0	0	0
COc1ccc(C(CCNC(C)c2ccccc2)c2ccc(F)cc2)cc1 (stereo not given)	?	?	?	11µM
O=C(Nc1cccnc1)c1ccc(Cl)c(S(=O)(=O)N2CCOCC2)c1	0	0	0	0
SMILES	Lassa entry inh	MARV entry inh	VACV Venus inh	VACV mCherry inh
COc1ccccc1N1CCN(c2nc(CNC(=O)c3ccc4c(c3)OCO4)nc3ccccc23)CC1	-	-	0	0
CC(=O)OC1CC(OC2C(O)CC(OC3C(O)CC(OC4CCC5(C)C(CCC6C5CCC5(C)C(C7=CC(=O)OC7)CCC65O)C4)OC3C)OC2C)OC(C)C1OC1OC(CO)C(O)C(O)C1O (stereo not given)	0.1µM	?	5.62µM	4.47µM
O=c1c2sc(-c3ccccc3)cc2nc2n1CCCCC2	0	?	0	0
CCCOC(=O)C1=C(C)CS[C@@H]2[C@H](NC(=O)COc3ccccc3)C(=O)N12	-	-	?	0
Nc1nc(Nc2cccc(Cl)c2)nc(NCc2ccco2)c1[N+](=O)[O-]	?	5.6µM	0	0
Cc1cnc(SCc2ccccn2)nc1C1CCCN(C(=O)c2noc3c2CCCC3)C1 (stereo not given)	-	-	?	0
COc1ccc(OC)c(/C=C/c2c3ccccc3cc[n+]2C)c1	-	-	0	0
COC(=O)c1cccc(-c2cc(Cl)c3c(c2)CC(CNC(=O)c2cccnc2)O3)c1 (stereo not given)	-	-	0	0
C=C1C(=O)O[C@@H]2C[C@@H](C)[C@@H]3C=CC(=O)[C@@]3(C)[C@@H](OC(C)=O)[C@H]12	-	-	7.94µM	11.2µM
O=C(CN1Cc2ccccc2OC(c2ccccc2F)C1)NC(c1ccccn1)C(F)(F)F (stereo not given)	-	-	0	0
O=S1(=O)CCOCCCN1Cc1ccc(F)cc1	-	-	?	0
